# Article PMC7862700, “An all-to-all approach to the identification of sequence-specific readers for epigenetic DNA modifications on cytosine”
# What was measured:
# Experiment in all cases: DAPPL (digital affinity profiling via proximity ligation, sequencing); 10 mM Tris-HCl pH 7.5, 50 mM NaCl, 1 mM DTT, 4% glycerol, room temperature, 30 min; GST-TFs on glutathione beads, 16-mer random dsDNA library, 0.1% formaldehyde crosslink after washing; high values mean tight binding
# [1] = target: T1, FLI1 (Homo sapiens, UniProt Q01543 1-452); conditions: protein: recombinant; tags: N-terminal GST; dsDNA, one strand shown
# T1 sequence: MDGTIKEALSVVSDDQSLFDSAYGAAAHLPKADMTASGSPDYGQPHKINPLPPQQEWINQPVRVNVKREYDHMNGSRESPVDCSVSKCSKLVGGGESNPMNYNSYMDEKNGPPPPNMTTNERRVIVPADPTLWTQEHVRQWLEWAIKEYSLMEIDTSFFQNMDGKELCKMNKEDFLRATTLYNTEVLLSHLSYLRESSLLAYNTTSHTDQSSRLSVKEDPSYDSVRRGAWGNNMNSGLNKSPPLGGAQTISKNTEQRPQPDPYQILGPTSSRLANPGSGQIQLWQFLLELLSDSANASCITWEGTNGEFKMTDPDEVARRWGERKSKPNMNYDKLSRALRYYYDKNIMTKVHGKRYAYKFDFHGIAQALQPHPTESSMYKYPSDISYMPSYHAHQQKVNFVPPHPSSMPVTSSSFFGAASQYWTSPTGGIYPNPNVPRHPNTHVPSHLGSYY
# In short: (§1)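 A tag-only sample was pooled with DNA-barcoded human transcription factors that had been expressed in yeast as GST fusions and captured on glutathione beads. The pools were incubated for 30 min at room temperature with 200 nmole of a random double-stranded 16-mer DNA library in Tris/NaCl/DTT/glycerol buffer, then washed, crosslinked with 0.1% formaldehyde, proximity-ligated (BsaI/T4 ligase, 1 h, 37 °C), PCR-amplified and sequenced on an Illumina NextSeq500. Binding signal is each hexamer's read frequency for a factor divided by its frequency for the tag-only sample.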
# [2] = target: T2, ELK1 (Homo sapiens, UniProt P19419 1-428); conditions: protein: recombinant; tags: N-terminal GST; dsDNA, one strand shown
# T2 sequence: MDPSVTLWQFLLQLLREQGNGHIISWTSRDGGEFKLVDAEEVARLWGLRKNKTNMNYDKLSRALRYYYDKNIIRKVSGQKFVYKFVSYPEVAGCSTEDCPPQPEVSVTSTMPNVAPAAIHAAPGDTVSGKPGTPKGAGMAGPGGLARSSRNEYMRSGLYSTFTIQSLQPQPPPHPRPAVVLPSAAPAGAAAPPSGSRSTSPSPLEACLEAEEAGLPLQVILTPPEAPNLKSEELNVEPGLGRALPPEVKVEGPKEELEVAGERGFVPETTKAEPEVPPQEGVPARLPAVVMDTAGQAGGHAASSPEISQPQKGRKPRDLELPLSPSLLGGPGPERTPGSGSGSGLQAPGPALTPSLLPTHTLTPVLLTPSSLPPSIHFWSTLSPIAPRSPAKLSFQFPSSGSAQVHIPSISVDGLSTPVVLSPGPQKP
# In short: as §1
# [3] = target: T3, GABPA (Homo sapiens, UniProt Q06546 1-454); conditions: protein: recombinant; tags: N-terminal GST; dsDNA, one strand shown
# T3 sequence: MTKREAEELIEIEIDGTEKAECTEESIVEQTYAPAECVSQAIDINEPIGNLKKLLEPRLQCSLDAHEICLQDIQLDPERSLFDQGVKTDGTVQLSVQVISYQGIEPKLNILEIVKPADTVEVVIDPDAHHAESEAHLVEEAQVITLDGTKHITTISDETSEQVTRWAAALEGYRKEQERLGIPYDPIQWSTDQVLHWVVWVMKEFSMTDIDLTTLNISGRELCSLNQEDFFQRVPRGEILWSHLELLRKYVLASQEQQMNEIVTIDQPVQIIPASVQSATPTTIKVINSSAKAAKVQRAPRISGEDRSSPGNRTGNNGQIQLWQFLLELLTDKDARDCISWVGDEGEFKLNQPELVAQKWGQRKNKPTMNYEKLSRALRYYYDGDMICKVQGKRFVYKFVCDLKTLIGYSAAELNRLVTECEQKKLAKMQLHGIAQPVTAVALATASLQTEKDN
# In short: as §1
# [4] = target: T4, ERG (Homo sapiens, UniProt P11308 1-479); conditions: protein: recombinant; tags: N-terminal GST; dsDNA, one strand shown
# T4 sequence: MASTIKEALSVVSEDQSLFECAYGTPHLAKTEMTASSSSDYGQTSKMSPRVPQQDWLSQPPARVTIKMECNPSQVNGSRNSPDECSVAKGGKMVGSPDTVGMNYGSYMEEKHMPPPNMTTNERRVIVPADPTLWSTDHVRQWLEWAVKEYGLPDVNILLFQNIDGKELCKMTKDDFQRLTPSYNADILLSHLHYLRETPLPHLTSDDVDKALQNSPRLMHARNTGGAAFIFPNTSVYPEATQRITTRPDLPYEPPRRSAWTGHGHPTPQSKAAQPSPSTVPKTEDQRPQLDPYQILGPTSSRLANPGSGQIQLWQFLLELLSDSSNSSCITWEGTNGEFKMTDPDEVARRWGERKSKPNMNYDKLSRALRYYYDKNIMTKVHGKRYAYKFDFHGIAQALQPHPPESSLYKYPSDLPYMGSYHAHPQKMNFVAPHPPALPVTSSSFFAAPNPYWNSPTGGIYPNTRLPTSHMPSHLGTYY
# In short: as §1
# [5] = target: ELF1 (Homo sapiens, UniProt P32519 1-619); conditions: protein: recombinant; tags: N-terminal GST; dsDNA, one strand shown
# In short: as §1
# [6] = target: T5, EHF (Homo sapiens, UniProt Q9NZC4 1-300); conditions: protein: recombinant; tags: N-terminal GST; dsDNA, one strand shown
# T5 sequence: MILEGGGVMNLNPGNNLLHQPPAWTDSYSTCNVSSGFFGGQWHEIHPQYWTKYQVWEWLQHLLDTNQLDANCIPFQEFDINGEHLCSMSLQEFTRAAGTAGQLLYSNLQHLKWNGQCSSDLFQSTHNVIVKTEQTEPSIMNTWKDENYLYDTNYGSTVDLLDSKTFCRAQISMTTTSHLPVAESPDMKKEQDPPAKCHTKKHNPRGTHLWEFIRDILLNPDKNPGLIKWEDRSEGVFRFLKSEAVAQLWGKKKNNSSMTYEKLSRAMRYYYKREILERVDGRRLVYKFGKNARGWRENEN
# In short: as §1
# [7] = target: SPI1 (Homo sapiens, UniProt P17947 1-270); conditions: protein: recombinant; tags: N-terminal GST; dsDNA, one strand shown
# In short: as §1
# [8] = target: SPIB (Homo sapiens, UniProt Q01892 1-262); conditions: protein: recombinant; tags: N-terminal GST; dsDNA, one strand shown
# In short: as §1
# [9] = target: T6, ELK3 (Homo sapiens, UniProt P41970 1-407); conditions: protein: recombinant; tags: N-terminal GST; dsDNA, one strand shown
# T6 sequence: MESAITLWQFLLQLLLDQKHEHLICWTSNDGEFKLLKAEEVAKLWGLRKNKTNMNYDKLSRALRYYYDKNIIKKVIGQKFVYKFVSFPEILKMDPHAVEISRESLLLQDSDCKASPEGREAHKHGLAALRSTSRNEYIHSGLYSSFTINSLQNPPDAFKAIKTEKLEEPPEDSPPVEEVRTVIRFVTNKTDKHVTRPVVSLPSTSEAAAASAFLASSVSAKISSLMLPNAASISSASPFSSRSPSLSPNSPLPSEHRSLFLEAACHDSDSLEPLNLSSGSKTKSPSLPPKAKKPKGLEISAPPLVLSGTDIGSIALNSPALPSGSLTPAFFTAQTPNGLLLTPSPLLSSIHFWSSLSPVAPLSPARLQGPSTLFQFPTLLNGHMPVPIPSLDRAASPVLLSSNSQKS
# In short: as §1
# [10] = target: T7, FEV (Homo sapiens, UniProt Q99581 1-238); conditions: protein: recombinant; tags: N-terminal GST; dsDNA, one strand shown
# T7 sequence: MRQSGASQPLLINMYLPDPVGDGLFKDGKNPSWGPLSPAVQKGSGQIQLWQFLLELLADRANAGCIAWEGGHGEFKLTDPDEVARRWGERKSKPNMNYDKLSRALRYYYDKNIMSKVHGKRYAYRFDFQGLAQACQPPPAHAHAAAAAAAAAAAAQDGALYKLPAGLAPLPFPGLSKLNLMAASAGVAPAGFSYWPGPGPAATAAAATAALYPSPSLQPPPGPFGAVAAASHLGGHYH
# In short: as §1
# [11] = target: ETV5 (Homo sapiens, UniProt P41161 1-510); conditions: protein: recombinant; tags: N-terminal GST; dsDNA, one strand shown
# In short: as §1
# [12] = target: HSF1 (Homo sapiens, UniProt Q00613 1-529); conditions: protein: recombinant; tags: N-terminal GST; chain copies: 3; dsDNA, one strand shown
# In short: as §1
# [13] = target: T8, SPIC (Homo sapiens, UniProt Q8N5J4 1-248); conditions: protein: recombinant; tags: N-terminal GST; dsDNA, one strand shown
# T8 sequence: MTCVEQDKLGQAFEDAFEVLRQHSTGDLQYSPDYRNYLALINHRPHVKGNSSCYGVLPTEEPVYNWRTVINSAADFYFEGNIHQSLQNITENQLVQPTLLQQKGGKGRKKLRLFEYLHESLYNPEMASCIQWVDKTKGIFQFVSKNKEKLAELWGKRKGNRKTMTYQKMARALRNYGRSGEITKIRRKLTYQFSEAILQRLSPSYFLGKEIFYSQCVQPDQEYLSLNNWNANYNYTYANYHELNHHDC
# In short: as §1
# [14] = target: ELF4 (Homo sapiens, UniProt Q99607 1-663); conditions: protein: recombinant; tags: N-terminal GST; dsDNA, one strand shown
# In short: as §1
# [15] = target: T9, ELK4 (Homo sapiens, UniProt P28324-2 1-405); conditions: protein: recombinant; tags: N-terminal GST; dsDNA, one strand shown
# T9 sequence: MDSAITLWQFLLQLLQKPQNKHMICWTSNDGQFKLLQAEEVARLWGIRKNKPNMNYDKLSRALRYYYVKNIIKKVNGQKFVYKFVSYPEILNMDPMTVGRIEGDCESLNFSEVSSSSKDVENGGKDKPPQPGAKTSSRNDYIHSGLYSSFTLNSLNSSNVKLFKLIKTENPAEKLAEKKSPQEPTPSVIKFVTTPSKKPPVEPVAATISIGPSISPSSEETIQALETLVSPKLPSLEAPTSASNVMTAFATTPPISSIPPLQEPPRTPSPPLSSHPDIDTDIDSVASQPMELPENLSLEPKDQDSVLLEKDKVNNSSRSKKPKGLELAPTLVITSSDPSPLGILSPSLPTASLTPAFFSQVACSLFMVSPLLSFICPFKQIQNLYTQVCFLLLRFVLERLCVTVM
# In short: as §1
# [16] = target: T10, ETV2 (Homo sapiens, UniProt O00321 1-342); conditions: protein: recombinant; tags: N-terminal GST; dsDNA, one strand shown
# T10 sequence: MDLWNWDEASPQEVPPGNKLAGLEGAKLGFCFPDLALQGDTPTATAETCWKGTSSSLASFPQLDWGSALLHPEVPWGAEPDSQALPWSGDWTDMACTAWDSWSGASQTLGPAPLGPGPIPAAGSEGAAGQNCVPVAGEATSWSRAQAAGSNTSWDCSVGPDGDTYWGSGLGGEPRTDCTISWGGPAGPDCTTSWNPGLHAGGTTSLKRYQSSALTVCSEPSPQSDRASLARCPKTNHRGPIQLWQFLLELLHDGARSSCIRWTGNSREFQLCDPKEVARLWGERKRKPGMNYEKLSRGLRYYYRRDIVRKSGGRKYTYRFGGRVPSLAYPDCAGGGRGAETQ
# In short: as §1
# [17] = target: T11, ELF3 (Homo sapiens, UniProt P78545 1-371); conditions: protein: recombinant; tags: N-terminal GST; dsDNA, one strand shown
# T11 sequence: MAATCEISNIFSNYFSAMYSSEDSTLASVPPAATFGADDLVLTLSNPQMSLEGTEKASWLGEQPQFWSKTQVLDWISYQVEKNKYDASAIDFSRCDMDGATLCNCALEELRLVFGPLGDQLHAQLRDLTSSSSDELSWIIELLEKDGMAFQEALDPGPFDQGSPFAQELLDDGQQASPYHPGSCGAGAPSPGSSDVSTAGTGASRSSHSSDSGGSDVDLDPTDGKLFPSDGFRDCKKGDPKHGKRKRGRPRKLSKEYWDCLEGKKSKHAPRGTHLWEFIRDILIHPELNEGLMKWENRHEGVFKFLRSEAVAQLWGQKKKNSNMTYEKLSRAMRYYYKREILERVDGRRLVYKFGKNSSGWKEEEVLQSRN
# In short: as §1
# [18] = target: CRX (Homo sapiens, UniProt O43186 1-299); conditions: protein: recombinant; tags: N-terminal GST; dsDNA, one strand shown
# In short: as §1
# [19] = target: ETV1 (Homo sapiens, UniProt P50549 1-477); conditions: protein: recombinant; tags: N-terminal GST; dsDNA, one strand shown
# In short: as §1
# Sequence of ETV1 (P50549 whole entry): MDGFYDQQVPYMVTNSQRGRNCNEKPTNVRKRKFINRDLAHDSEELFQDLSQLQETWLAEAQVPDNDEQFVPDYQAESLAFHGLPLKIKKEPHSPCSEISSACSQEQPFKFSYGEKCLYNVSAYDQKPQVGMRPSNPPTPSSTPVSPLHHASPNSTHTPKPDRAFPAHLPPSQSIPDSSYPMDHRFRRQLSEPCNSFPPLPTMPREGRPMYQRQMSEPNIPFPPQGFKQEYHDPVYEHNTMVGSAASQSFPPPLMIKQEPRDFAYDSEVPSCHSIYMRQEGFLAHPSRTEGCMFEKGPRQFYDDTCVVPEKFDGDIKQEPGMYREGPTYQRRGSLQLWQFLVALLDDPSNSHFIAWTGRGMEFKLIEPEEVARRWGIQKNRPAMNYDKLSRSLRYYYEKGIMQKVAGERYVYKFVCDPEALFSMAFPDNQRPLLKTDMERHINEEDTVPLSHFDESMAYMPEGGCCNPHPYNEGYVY
# Sequence of SPIB (Q01892 whole entry): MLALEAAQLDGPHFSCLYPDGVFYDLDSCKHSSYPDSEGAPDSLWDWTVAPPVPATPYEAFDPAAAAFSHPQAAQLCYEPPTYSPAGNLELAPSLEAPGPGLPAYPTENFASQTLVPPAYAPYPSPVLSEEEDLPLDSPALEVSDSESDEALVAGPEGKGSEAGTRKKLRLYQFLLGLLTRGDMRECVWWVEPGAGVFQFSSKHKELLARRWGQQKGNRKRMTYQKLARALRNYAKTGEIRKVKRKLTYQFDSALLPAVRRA
# Sequence of HSF1 (Q00613 whole entry): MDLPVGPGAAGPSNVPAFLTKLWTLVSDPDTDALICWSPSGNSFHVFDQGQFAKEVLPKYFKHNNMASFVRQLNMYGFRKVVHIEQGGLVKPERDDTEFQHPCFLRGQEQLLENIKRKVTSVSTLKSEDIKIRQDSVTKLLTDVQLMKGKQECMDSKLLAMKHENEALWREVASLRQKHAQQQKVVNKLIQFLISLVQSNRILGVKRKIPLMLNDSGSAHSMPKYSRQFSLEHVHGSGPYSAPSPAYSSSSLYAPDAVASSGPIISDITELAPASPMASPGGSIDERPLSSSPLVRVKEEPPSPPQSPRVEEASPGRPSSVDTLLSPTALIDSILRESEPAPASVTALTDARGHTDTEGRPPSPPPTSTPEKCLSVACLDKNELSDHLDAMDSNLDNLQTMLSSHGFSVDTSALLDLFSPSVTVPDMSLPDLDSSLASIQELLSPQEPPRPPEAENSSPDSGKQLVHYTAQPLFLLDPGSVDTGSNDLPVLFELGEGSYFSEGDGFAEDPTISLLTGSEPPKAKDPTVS
# Sequence of ETV5 (P41161 whole entry): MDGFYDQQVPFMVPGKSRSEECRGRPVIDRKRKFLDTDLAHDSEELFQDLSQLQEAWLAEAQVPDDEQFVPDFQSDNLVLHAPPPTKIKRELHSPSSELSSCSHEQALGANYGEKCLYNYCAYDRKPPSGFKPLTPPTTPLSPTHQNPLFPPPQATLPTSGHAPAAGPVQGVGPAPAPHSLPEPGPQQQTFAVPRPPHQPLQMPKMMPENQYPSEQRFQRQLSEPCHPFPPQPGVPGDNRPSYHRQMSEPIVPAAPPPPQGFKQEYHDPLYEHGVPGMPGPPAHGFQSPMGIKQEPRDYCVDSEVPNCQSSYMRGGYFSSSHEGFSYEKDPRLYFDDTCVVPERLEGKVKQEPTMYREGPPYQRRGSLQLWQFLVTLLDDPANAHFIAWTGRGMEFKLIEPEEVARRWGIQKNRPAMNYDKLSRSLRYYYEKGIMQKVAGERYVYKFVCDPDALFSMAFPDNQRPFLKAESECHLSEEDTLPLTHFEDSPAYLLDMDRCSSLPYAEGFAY
# Sequence of ELF1 (P32519 whole entry): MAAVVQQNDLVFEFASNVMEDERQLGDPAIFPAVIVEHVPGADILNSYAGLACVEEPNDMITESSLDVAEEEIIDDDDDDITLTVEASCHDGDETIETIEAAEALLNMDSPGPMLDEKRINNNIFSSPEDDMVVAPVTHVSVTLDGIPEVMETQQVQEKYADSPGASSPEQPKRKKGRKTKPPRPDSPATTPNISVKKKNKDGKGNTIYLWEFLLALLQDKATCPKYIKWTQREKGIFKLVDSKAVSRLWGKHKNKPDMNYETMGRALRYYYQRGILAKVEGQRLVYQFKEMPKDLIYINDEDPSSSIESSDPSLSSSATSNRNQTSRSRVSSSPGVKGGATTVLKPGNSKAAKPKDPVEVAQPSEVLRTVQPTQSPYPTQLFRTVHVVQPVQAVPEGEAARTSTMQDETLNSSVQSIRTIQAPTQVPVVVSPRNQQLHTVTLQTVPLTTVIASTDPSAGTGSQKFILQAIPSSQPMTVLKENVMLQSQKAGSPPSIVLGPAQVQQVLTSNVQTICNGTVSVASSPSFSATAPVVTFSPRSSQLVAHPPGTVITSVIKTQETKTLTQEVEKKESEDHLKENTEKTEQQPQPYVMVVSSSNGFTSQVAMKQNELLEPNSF
# Sequence of ELF4 (Q99607 whole entry): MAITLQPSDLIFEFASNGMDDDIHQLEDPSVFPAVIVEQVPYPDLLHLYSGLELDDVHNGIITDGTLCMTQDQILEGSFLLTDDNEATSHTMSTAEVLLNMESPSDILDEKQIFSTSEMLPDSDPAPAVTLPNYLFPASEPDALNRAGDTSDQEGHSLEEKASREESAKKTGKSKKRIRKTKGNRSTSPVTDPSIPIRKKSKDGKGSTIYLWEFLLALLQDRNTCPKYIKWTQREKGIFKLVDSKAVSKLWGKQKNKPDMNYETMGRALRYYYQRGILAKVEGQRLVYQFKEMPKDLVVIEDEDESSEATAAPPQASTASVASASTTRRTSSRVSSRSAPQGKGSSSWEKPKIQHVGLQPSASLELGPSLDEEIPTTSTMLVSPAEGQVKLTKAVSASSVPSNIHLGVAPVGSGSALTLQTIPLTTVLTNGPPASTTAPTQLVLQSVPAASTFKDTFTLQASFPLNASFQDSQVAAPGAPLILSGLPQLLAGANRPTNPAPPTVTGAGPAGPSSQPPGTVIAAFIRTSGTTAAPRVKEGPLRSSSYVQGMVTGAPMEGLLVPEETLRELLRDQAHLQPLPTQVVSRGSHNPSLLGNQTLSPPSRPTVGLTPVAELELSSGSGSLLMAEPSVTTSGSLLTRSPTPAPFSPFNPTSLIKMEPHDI
# Sequence of CRX (O43186 whole entry): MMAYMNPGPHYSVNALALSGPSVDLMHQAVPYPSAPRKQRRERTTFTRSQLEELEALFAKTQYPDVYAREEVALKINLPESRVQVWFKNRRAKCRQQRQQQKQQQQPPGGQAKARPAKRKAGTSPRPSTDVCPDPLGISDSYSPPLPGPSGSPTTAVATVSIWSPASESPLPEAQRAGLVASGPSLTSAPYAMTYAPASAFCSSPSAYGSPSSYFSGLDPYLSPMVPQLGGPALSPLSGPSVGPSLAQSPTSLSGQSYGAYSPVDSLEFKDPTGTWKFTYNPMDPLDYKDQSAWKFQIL
sequence,measurement,setting,value
TATGGA,binding signal,[1],"1.07 fold enrichment (6-mer frequency, TF over GST control)"
same,binding signal,[2],"1.13 fold enrichment (6-mer frequency, TF over GST control)"
same,binding signal,[3],"1.09 fold enrichment (6-mer frequency, TF over GST control)"
same,binding signal,[4],"1.15 fold enrichment (6-mer frequency, TF over GST control)"
same,binding signal,[5],"1.06 fold enrichment (6-mer frequency, TF over GST control)"
same,binding signal,[6],"1.26 fold enrichment (6-mer frequency, TF over GST control)"
same,binding signal,[7],"1.07 fold enrichment (6-mer frequency, TF over GST control)"
same,binding signal,[8],"1.17 fold enrichment (6-mer frequency, TF over GST control)"
same,binding signal,[9],"1.12 fold enrichment (6-mer frequency, TF over GST control)"
same,binding signal,[10],"1.05 fold enrichment (6-mer frequency, TF over GST control)"
same,binding signal,[11],"1.12 fold enrichment (6-mer frequency, TF over GST control)"
same,binding signal,[12],"1.33 fold enrichment (6-mer frequency, TF over GST control)"
same,binding signal,[13],"1.14 fold enrichment (6-mer frequency, TF over GST control)"
same,binding signal,[14],"1.07 fold enrichment (6-mer frequency, TF over GST control)"
same,binding signal,[15],"1 fold enrichment (6-mer frequency, TF over GST control)"
same,binding signal,[16],"1.25 fold enrichment (6-mer frequency, TF over GST control)"
same,binding signal,[17],"1.15 fold enrichment (6-mer frequency, TF over GST control)"
same,binding signal,[18],"1.4 fold enrichment (6-mer frequency, TF over GST control)"
same,binding signal,[19],"1.12 fold enrichment (6-mer frequency, TF over GST control)"
